DTT redox prof: compounds producing H2O2 with reducing agent – biochemical, NIH compound library profiling, artefact control for MLSCN library redox annotation, primary screen. hit rate 0.03% among 200,000. activation, % at 10 µM. DTT-dependent redox cycling H2O2, phenol red/HRP absorbance; 100% = 100 µM peroxide control, 0% = buffer. AID 878, 2007;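 active = activation of at least 50% relative to the plate's high and low controls in the primary single-dose screen; inactive = activation below 50%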;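 also: compound incubated with DTT at 0.8 mM final as the reducing agent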
PERK inh: block of dimerizer-induced PERK translation repression, primary screen, PERK inhibitor project, CHO PERK-DD cells, SEAP luminescence, HTS. CHO PERK-DD fusion, SEAP luminescence translation reporter. inhibition, % at 5.6 µM. hit rate 0.17% among 220,000. AID 1416, 2008;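 active = inhibition above the mean inhibition of all tested compounds plus 3 SD, set separately per screening campaign, cut at about 2.9% in these data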;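 also: PERK kinase domain activated by AP20187 dimerizer at 100 nM; 0% = DMSO with dimerizer and 100% = rapamycin at 8.4 µM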
TNF necrop inh: inhibitors of TNF-alpha triggered necroptosis, primary screen, cell-based, Jurkat FADD-/-, single concentration. Jurkat FADD-/- TNF necroptosis rescue, ATP luminescence, 24 h; 0 = TNF only, 100 = no-TNF cells. activation (protection from cell death), % at 10 µM. hit rate 0.068% among 220,000. AID 463075, 2010;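 active = activation, meaning protection from cell death, of at least 50% relative to plate controls; inactive = activation below 50%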;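 also: necroptosis triggered by 40 ng/mL TNF-alpha added together with compound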
zVAD death inh: inhibitors of zVAD-triggered necroptosis, primary screen, L929 cells. viability rescue, % at 10 µM. hit rate 0.38% among 220,000. AID 1377, 2008. L929 zVAD necroptosis rescue, ATP luminescence, 24 h; with zVAD 60 µM;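 active = activation, scaled between plate controls, above about 75%, limit read from the data; inactive = activation under that limit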;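 also: 0% = zVAD with DMSO and 100% = DMSO alone without zVAD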
WT yeast gro inh: growth inhibition of WT strain, primary screen, mitochondrial fusion inhibitor project, WT and mutant strains, chemical genetic | hit rate 2.1% among 190,000 | mitochondrial fusion phenotypic screen | inhibition, % at 10 µM; in the data active = inhibition above about 58%; tested in S. cerevisiae
PKD1 inh: inhibitors of human PKD1 kinase, biochemical, fluorescence polarization; Serine/threonine-protein kinase D1 (Homo sapiens), Q15139; PKD1 kinase fluorescence polarization assay; inhibition, % (concentration not given with the values); hit rate 0.056% among 200,000; AID 797, 2007; in the data active = inhibition above about 50%
Target sequence (Q15139 whole entry, looked up): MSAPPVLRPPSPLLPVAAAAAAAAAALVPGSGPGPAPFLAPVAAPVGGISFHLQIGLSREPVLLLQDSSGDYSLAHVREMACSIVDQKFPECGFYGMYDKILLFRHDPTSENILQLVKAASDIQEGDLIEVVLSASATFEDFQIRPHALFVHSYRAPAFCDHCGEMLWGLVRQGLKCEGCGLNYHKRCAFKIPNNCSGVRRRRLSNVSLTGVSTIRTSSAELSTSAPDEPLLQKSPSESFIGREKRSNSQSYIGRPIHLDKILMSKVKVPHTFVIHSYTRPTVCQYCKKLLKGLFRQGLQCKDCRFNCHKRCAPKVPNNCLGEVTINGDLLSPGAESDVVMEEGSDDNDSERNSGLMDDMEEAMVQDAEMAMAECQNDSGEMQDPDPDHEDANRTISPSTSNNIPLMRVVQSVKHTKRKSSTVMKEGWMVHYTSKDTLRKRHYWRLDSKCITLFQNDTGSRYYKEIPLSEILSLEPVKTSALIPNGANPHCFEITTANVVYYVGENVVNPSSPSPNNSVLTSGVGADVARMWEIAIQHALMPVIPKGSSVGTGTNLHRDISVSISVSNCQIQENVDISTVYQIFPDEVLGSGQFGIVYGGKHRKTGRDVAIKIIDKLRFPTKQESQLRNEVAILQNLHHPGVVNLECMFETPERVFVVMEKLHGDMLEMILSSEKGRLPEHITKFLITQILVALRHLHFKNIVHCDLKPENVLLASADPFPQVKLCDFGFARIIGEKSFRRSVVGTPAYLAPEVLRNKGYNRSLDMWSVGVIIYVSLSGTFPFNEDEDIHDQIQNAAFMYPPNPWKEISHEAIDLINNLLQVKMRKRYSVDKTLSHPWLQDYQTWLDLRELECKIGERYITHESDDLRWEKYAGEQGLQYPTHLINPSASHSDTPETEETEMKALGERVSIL
zVAD necrop conf: inhibitors of zVAD-triggered necroptosis in L929, confirmation, L929 cells, duplicate runs; L929 zVAD-induced necroptosis rescue, ATP luminescence, 24 h; activation (protection from necroptosis), % at 10 µM; hit rate 16% among 760; shares compounds with zVAD death inh;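 active = mean protection from necroptosis of at least 50% over duplicate tests; inactive = mean protection below 50%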;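 also: 0% = cells with zVAD alone and 100% = vehicle cells without zVAD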
* marks the source's active call; other numbers are inactive results; / = not tested or not shown. Rows were chosen to be rich in hits. Some 2.4% of all compounds tested hit in one or more screens of this group.

SMILES	DTT redox prof	PERK inh	TNF necrop inh	zVAD death inh	WT yeast gro inh	PKD1 inh	zVAD necrop conf
CCCCc1ccc(NC(=S)NCc2cccs2)cc1	-3	-1	-4	0	8	-2	/
O=c1oc2ccccc2nc1/C=C(O)/C=C\c1ccccc1	1	1	10	78*	17	0	3
O=S(=O)(c1ccc(F)c(F)c1F)N1CCN(C(=S)Nc2ccccc2)CC1	-2	2	2	4	6	-3	/
Cc1ccc(-n2[nH]c(C)c(C=Nc3ccc4[nH]c(=O)[nH]c4c3)c2=O)cc1	1	0	-8	-1	6	5	/
N#CCc1ccc(NC(=O)/C=C/c2ccc([N+](=O)[O-])o2)cc1	0	0	-13	85*	-13	-4	0
Cc1cc(-c2n[nH]c(=S)n2/N=C/C(Cl)=C/c2ccccc2)n[nH]1	1	0	-4	83*	-6	4	2
COc1ccc(NC(=O)Nc2nc3c(s2)CCCC3)cc1	0	0	8	79*	42	-6	33
O=C(COC(=O)c1cncc(Br)c1)NC1CCCCCC1	-2	0	1	2	-13	7	/
CC(C)(C)c1ccc(NC(=O)Nc2ccc(OCC(=O)N3CCOCC3)cc2)cc1	0	1	2	80*	10	6	40
O=C(Nc1cnccn1)Nc1ccccc1Cl	0	1	-2	79*	-3	-3	2
Cc1cc(Cl)ccc1C(=O)C1CCCN(C(=O)c2cc(C(C)C)no2)C1 (stereo not drawn)	0	0	1	12	1	-6	/
CN(c1ccc(C(=O)Nc2nccs2)cc1)S(=O)(=O)c1ccccc1	0	0	49	89*	0	-6	86*
O=C(Nc1cccnc1)c1cccc(S(=O)(=O)N2CCc3ccccc32)c1	-2	0	0	1	6	-1	/
O=C(Nc1cccnc1)Nc1ccccc1Cl	1	1	-2	2	16	-6	/
Brc1ccc(COn2ccnc2)cc1	-1	0	61*	91*	9	1	75*
COC(=O)c1ccccc1NC(=S)N1CCN(c2ccc(OC)cc2)CC1	0	0	0	2	14	-9	/
CCOC(=O)Cc1nc(-c2cccc(C(F)(F)F)c2)no1	-2	1	1	1	0	-2	/
CCCN(CCC)CCNC(=O)c1cc2c(=O)n(C)c3ccccc3c2n1C	0	0	5	78*	11	2	33
S=C(Sc1ccc(Cl)cc1)Sc1ccc(Cl)cc1	/	2	-28	76*	/	/	1
Cc1cccn2c(Nc3ccccc3)c(-c3ccccn3)nc12	-1	0	0	-3	75	0	/
Cc1ccc(Nc2nc(-c3ccc(O)c(O)c3)cs2)nc1	-1	0	-7	79*	12	2	38
O=C(CCN(NC(=O)c1ccccc1)C1=NS(=O)(=O)c2ccccc21)NC1CCCCC1	0	1	3	0	-3	-9	/
CCOC(=O)c1c(NC(=O)N/N=C/c2ccccc2OCC)sc(C(C)=O)c1C	-1	0	2	1	-4	6	/
O=c1nc2cccc3c2=c(/c1=C(\O)c1ccccc1)c1ccccc1c3=O	-1	0	3	80*	3	1	0
CCN(CC)CCNc1ncnc2c1[nH]c1ccc(OC)cc12	0	0	8	3	-1	0	/
SMILES	DTT redox prof	PERK inh	TNF necrop inh	zVAD death inh	WT yeast gro inh	PKD1 inh	zVAD necrop conf
Cc1nn(Cc2ccc(Cl)cc2Cl)c(C)c1NC(=O)c1sc2ccccc2c1Cl	-3	0	-6	0	-12	-3	/
CC1CCC/C=C/C(=O)c2c(O)cc(O)cc2CC(=O)O1 (stereo not drawn)	/	/	-26	84*	/	/	33
O=C(CSc1ccc(-c2ccccc2)nn1)Nc1ccc2c(c1)OCCO2	0	1	3	1	-1	-11	/
COc1ccc(-c2nn3c(C4CCCCC4)nnc3s2)cc1OC	2	-1	-3	1	0	1	/
O=C(Nc1ccc(NC(=S)NC(=O)c2cccs2)cc1)c1ccccc1	0	0	1	0	15	-2	/
COc1ccc(Cc2nc(C(=O)Nc3ccc(Cl)cc3)cs2)cc1	0	0	-2	0	54	3	/
COc1ccc(OC)c(C(C)NC(=O)Nc2cccc(C(C)=O)c2)c1 (stereo not drawn)	-1	0	2	1	14	4	/
CC(C)(C)c1nnc2cccc(Cl)n12	-2	1	1	1	-3	-5	/
NC(=O)c1ccc(-c2ncc(-c3ccccc3)o2)cc1	0	1	-5	79*	-18	6	63*
O=C(N/N=C/c1ccc(N2CCOCC2)s1)c1ccccc1Cl	-1	1	1	2	/	4	/
N=C1C(c2nc3ccccc3[nH]2)=C(O)CN1NC(=O)COc1cccc(F)c1	0	1	1	/	1	-16	/
Cc1ccc(N(Cc2cc3ccc(C)cc3[nH]c2=O)C(=O)c2ccco2)c(C)c1	/	-2	-5	0	/	/	/
COc1ccccc1Nc1nc(-c2ccccc2O)nc2ccccc12	0	1	2	76*	-17	-6	0
COc1cc(CO)ccc1OCC(=O)Nc1ccc(Br)cc1	0	0	1	76*	-13	-3	0
COc1cc(/C=N/Nc2nc3ccccc3[nH]2)cc(OC)c1O	0	1	16	87*	5	0	3
CCOc1cc(CNCCO)cc(Br)c1OCc1ccc(Cl)cc1	-4	-2	-14	9	11	5	/
N#Cc1c(NC(=O)c2ccc(Br)o2)n(-c2ccccc2)c2nc3ccccc3nc12	/	2	1	0	/	/	/
CCOC(=O)c1sc(NC(=O)C(C)Sc2nnc(N)s2)nc1C (stereo not drawn)	0	0	1	78*	-15	-12	2
COc1ccc2nc(NC(=O)CCc3cc(OC)c(OC)c(OC)c3)sc2c1	0	1	6	88*	/	0	4
